About 1,200 (0.39%) of roughly 310,000 compounds were called active. Only a sample is shown. Results with a measured potency or affinity are listed apart. Unmarked numbers belong to inactive results. No rule for the calls is given here.

The target in this assay is Large T antigen (Simian virus 40) (UniProt P03070). The assay is described as follows: SV40 large T antigen inhibitors, biochemical (AID 1903). The settings on record: SV40 large T antigen ATPase/helicase inhibition assay; at 20 µM; active compounds read high.
Large T antigen (Simian virus 40), sequence (P03070 whole entry, looked up): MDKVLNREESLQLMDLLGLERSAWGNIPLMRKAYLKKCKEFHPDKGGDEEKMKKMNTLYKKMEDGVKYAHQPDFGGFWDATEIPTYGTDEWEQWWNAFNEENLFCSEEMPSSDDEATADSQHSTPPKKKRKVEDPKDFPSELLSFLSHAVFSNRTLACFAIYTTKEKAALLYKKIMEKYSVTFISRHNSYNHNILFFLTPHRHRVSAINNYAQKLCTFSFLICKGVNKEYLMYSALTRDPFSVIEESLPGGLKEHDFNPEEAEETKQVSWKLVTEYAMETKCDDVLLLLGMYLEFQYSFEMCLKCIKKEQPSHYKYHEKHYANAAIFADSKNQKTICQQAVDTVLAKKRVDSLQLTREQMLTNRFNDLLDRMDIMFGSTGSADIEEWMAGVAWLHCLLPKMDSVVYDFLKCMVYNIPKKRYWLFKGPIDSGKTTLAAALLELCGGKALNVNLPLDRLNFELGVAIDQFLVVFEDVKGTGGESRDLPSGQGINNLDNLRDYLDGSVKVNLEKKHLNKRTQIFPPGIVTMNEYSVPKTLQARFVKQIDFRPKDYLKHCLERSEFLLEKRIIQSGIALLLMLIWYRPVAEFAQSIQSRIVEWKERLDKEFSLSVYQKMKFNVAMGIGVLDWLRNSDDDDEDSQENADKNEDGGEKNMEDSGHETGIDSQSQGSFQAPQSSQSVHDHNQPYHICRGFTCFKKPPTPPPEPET
One may read the inhibition as the change of the read-out against control, counted positive when it falls. On to `Cc1ccc(S(=O)(=O)N2CCCCC2)cc1C(=O)NC1CC(C)(C)NC(C)(C)C1`, for which the inhibition is 13.5%.
For `COC(=O)C1=C(O)/C(=C\c2sccc2C)N=C1C` the value was 10.2%; for `COC(=O)C1=C(O)/C(=C\c2ccc(OCC(=O)Nc3ccccc3)cc2)N=C1C`, 4.47%.
For `CCOC(=O)C1=C(O)/C(=C\c2ccc(OC)c(OC)c2)N=C1C` the value was 4.98%; for `CCOC(=O)C1=C(O)/C(=C/c2cc(OC)c(OC)c(OC)c2)N=C1C`, 3.44%.
For the compound `COC(=O)C1=C(O)/C(=C\c2ccc(OCC(=O)Nc3ccc(OC)cc3)cc2)N=C1C`, the inhibition is 7.17%.
For the compound `COC(=O)C1=C(O)/C(=C\c2ccc(OCC(=O)Nc3ccccc3OC)cc2)N=C1C`, the inhibition was -3.54%.
For `C=CCc1cccc(CNc2nc3ccccc3n2CCN2CCOCC2)c1O` the value was -5.32%; for `O=C(/C=C/c1cccc(Br)c1)NC1CCN(Cc2ccccc2)CC1`, 7.35%.
On to `Oc1ccccc1N=Cc1sc2ccccc2c1Cl`, for which the inhibition was 19.7%.
For `CSc1ccccc1NC(=O)CSc1nncs1` the value was 14.5%; for `CN(C(=O)C1CCCO1)c1nnc(-c2ccccn2)s1` (stereo not given), 8.98%.
For `CN(C)c1ccc(NC(=O)CN2C(=O)CC(c3ccccc3)=Nc3ccccc32)cc1` the value was 47%; for `CCc1ccc(NC(=O)CC2NCCNC2=O)cc1` (stereo not given), 8.15%.
Regarding `Cc1nn(CC(=O)Nc2ccc(S(=O)(=O)N(C)C)cc2)c(C)c1[N+](=O)[O-]`, the inhibition is 10.9%.
For `O=C(CN1CCCC1)Nc1ccc(F)cc1` the value was -4.88%; for `CCN(CC)c1ccc(NC(=O)CN2CCN(CC(=O)Nc3ccc(F)cc3)CC2)cc1`, 26.9%; for `Cc1ccc(NC(=O)CC2NCCNC2=O)cc1` (stereo not given), 5.94%.
For `CN1CC(=O)N(CC(=O)Nc2ccc(N(C)C)cc2)c2ccccc2C1=O` the value was 37.1%.
For `CC(=O)c1ccc(NC(=O)Cn2nc(C)c([N+](=O)[O-])c2C)cc1` the value was 4.55%; for `CC12CCC(c3n[nH]c(=S)nc31)C2(C)C` (stereo not given), 24.4%.
With `Cc1ccc(SCC(=O)OCC(=O)NC2CCCCCC2)cc1`, the inhibition is 12.4%.
For `O=C(CNC(=O)C12CC3CC(CC(C3)C1)C2)NC1=NCCS1` the value was 14.4%; for `Cn1ccc(C(=O)Oc2ccc(C(=O)Nc3ccc(F)cc3F)cc2)n1`, 1.18%.
With `O=C(COC(=O)c1ccc(Cl)nc1)NCCNC(=O)COC(=O)c1ccc(Cl)nc1`, the inhibition was 14.5%.
As to `CC(=O)C1=C(O)C(=O)N(c2ccc(O)cc2)C1c1ccc(C)cc1` (stereo not given), the inhibition was 23.3%.
On to `Cn1cc(C(=O)Nc2ccc(F)c(Cl)c2)cn1`, for which the inhibition is 8.31%.
Take `COc1cccc(S(=O)(=O)Nc2ccc(C(=O)N3CCCCCC3)cc2)c1`: the inhibition is -1.76%.
For the compound `COc1ccc(CN2CCN(C(=O)CC(C)C)CC2)c2ccccc12`, the inhibition was 0.53%.
For `C/C(=C\C(=O)c1ncc(C(F)(F)F)cc1Cl)N(C)C` the value was 9.23%.
In the case of `Cn1cc(CN2CCC(n3nccc3NC(=O)Cc3ccccc3)CC2)cn1`, the inhibition was 2.67%.
Turning to `O=C(NC(NCC1CCCO1)C(Cl)(Cl)Cl)c1cccc2ccccc12` (stereo not given), the inhibition was 2.66%.
For `NC(=O)c1cc(-c2ccccc2)sc1NC(=O)CN1CCCCC1` the value was 25.6%.
For `CCc1cccc(N(C(=O)c2csnn2)C(C(=O)NC(C)(C)C)c2ccncc2)c1` (stereo not given) the value was 14.2%; for `Cc1ccc(SCC(=O)Nc2ccc3c(c2)C(=O)N(C)C3=O)cc1`, 3.52%; for `O=C(CN1CCN(c2ccc(Cl)cc2)CC1)Nc1ccc(F)cc1`, 5.08%.
For `CC(C)c1ccc(NC(=O)Cn2ncn3c(cc4ccccc43)c2=O)cc1` the value was 5.59%.
On to `CCc1ccc(NC(=O)Cn2ncn3c(cc4ccccc43)c2=O)cc1`, for which the inhibition is 8.68%.
For `CCN(CC)c1ccc(NC(=O)COC(=O)CCC(=O)c2ccc(F)cc2)cc1` the value was 26.6%; for `CCN(CC)c1ccc(NC(=O)CN2CCN(c3ccc(F)cc3)CC2)cc1`, 22.8%; for `CCN1CCN(CC(=O)Nc2ccc(N(C)C)cc2)CC1`, 15.6%.
Take `CCN(c1ccc(NC(=O)COC(=O)CCC(=O)c2ccc(F)cc2)cc1)C(C)C`: the inhibition is 23.7%.
For `CC(C)(C)NC(=O)CN1CCC(O)(c2ccccc2)CC1` the value was -0.59%; for `O=C(NCCCN1CCOCC1)c1cccc(NC(=O)c2ccccc2)c1`, 8.5%.
For `Cc1cc(C)n(Cc2ccc(NC(=O)c3c([N+](=O)[O-])c(C)nn3C)cc2)n1` the value was 21.7%.
For `Cn1ccnc1/C(=N\NC(=O)c1ccccc1)c1cccc([N+](=O)[O-])c1` the value was 17.9%.
For `Cc1nc2nc(C)c(CCC(=O)O)c(C)n2n1`, the inhibition is 8.37%.
For `CCCCC(CC)C(=O)Nc1ccc(C)c(O)c1` (stereo not given) the value was 1.23%.
`CCOc1ccc(S(=O)(=O)n2cnc3ccccc32)cc1`: the inhibition is 12.2%.
In the case of `CCCc1cc2c(=O)n(NC(=O)c3nn(C)cc3[N+](=O)[O-])c(C)nc2s1`, the inhibition was 15.2%.
In the case of `CCCCOP(=O)(c1ccc(N(C)C)cc1)C(O)c1cccnc1` (stereo not given), the inhibition is 7.96%.
`Cc1ccc(C(=O)NCc2ccncc2)cc1S(=O)(=O)Nc1cccc(C)c1C`: the inhibition was 2.57%.
For `O=C(COC(=O)Cn1nnc2ccccc21)Nc1ccccc1Br` the value was 7.03%; for `COc1ccc(NC(=O)COC(=O)Cn2nnc3ccccc32)cc1`, 12.6%; for `O=C(NC1CCCC1)C1CCCN(S(=O)(=O)c2cnc[nH]2)C1` (stereo not given), 5.21%.
For `CCOC(=O)c1ccc(NC2c3ccccc3C(=O)N2c2ccccn2)cc1` (stereo not given) the value was 0.465%.
As for `Cc1ccccc1NC(=O)CC1SC(=O)N(c2ccccc2)C1=O` (stereo not given), the inhibition was 14%.
For `O=C(CC1SC(=O)N(c2ccccc2)C1=O)Nc1ccccc1` (stereo not given), the inhibition is 38.4%.
For `CO/N=C/C(=N\Nc1cc(OC)cc(OC)c1)C(=O)c1ccccc1` the value was 9.31%; for `CCN(CC)c1ccc(CNc2ccc3c(c2)ncn3CC)cc1`, 32.3%.
For `Cc1ccc(CNc2ccc3c(c2)ncn3C(C)(C)C)cc1` the value was 21.9%; for `CCn1cnc2cc(NCc3ccc(C)cc3)ccc21`, 35.2%.
For `CCc1ccc(CNc2ccc3c(c2)ncn3C)cc1` the value was 22.1%.
`CN(C)c1ccc(CNc2ccc3c(c2)ncn3C(C)(C)C)cc1`: the inhibition was 37.9%.
`CCc1ccc(CNc2ccc3c(c2)ncn3CC)cc1`: the inhibition was 24.4%.

Source of the values: PubChem BioAssay AID1903 (Southern Research Specialized Biocontainment Screening …, 2009).
